The values below come from PubChem BioAssay (NCATS).

Records with an inconclusive call do not appear. The source made the active and inactive calls. Calls follow the shape of the dose curve; as a rule, active = well fitted inhibition curve with a large enough effect; inconclusive = small, poorly fitted or top-dose-only effect; inactive = flat fitted curve, though single readings scatter.

The subject of this assay is CRL-7250. As to the kind of experiment: qHTS assay to identify novel small-molecules to repurpose for Merkel cell carcinoma treatment (AID 1296009). Also: nearly all actives have a fitted effect of over 60% in size. Conditions: MCC and control cell lines, CellTiter-Glo viability, 72 h; series mostly up to 92 µM; activity change, negative = cytotoxicity: at the top concentration. The gist of the method:
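CellTiter-Glo luminescence after 72 hr compound exposure at 37 degree celsius gave cell viability. Libraries NPC and MIPE were run as 8- and 11-point dose responses; RLUs normalized to DMSO (negative) and no-cell (cytotoxicity) controls.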
In general terms: qHTS replaces the single test concentration by a dilution series.
In the case of `C=C1C2(CCC(=O)OC2(C)C)CC(OC(=O)/C(C)=C/C)C2(C)C13OC14C(=O)OC(C)(C(=O)C12C(=O)OC4C)C3OC(C)=O` (configuration not stated), the “outcome” value was “inactive [at 17.4 µM]”.

`COc1cc2c(cc1OC)N1C(=O)C[C@]34C=CCN5CC[C@@H]2[C@@H](CC3)[C@]514`: the result was inactive.

Take `O=C(OC[C@H]1O[C@@H](Oc2ccccc2COC(=O)C2(O)C=CCCC2O)[C@H](O)[C@@H](O)[C@@H]1O)c1ccccc1` (some centres not stated): the “outcome” value was “inactive [at 17.4 µM]”.

With `COC(=O)C1=COC(OC2OC(CO)C(O)C(O)C2O)C2C(COC(=O)/C=C/c3ccc(O)cc3)C(O)C(O)C12` (configuration not stated), the “outcome” value is “inactive [at 17.4 µM]”.

As to `CCc1cc(CC[C@]2(C3CCCC3)CC(O)=C(Cc3nc4nc(C)cc(C)n4n3)C(=O)O2)cc(CC)n1`, the molecule was called inactive.

As to `COc1cc(/C=C/C(=O)O[C@H]2[C@H](O)[C@@H](CO)O[C@@]2(CO)O[C@H]2O[C@H](COC(=O)c3ccc(O)cc3)[C@@H](O)[C@H](O)[C@H]2O)cc(OC)c1OC`, the “outcome” value is “inactive [at 17.4 µM]”.

As for `C=C1C(=O)O[C@@H]2C[C@H](C)[C@@]3(O)C=C(C(C)=O)[C@]4(CC3C[C@H]12)C(=O)O[C@H]1C[C@@H](C)C(CCC(C)=O)=CC[C@H]14` (some centres not stated), the “outcome” value was “inactive [at 17.4 µM]”.

For the molecule `CC1=C2C(=O)C=C(CO)[C@@H]2[C@H]2OC(=O)[C@H](C)[C@@H]2[C@@H](O)C1`, the molecule was called inactive.

For `CC1=C(CC(=O)O)c2cc(F)ccc2C1=Cc1ccc(S(C)(=O)=O)cc1`, the molecule was called inactive.

Turning to `COc1ccc(CCN(C)CCCOc2nsc(-c3ccccc3)n2)cc1OC`, the molecule was called inactive.

For `COC1OC(O)C2(CCC3(O2)C(C)CC2OC(=O)C4(C)CCCC3(C)C24)C1O` (configuration not stated), the molecule was called inactive.

For the molecule `COC(=O)C1=COC(OC2OC(CO)C(O)C(O)C2O)C2C1C=CC2(O)CO` (configuration not stated), the “outcome” value was “inactive [at 17.4 µM]”.

`COC1CC(=O)C23C(=O)NC(CC(C)C)C2C(C)C(C)=CC3/C=C(\C)CCC1O` (configuration not stated): the “outcome” value was “inactive [at 17.4 µM]”.

For the molecule `CC1(C)CC[C@]2(C(=O)O[C@@H]3O[C@H](CO[C@@H]4O[C@H](CO)[C@@H](O)[C@H](O)[C@H]4O[C@@H]4O[C@H](CO)[C@@H](O)[C@H](O)[C@H]4O)[C@@H](O)[C@H](O[C@@H]4O[C@H](CO)[C@@H](O)[C@H](O)[C@H]4O)[C@H]3O)CC[C@]3(C)C(=CCC4[C@@]5(C)CC[C@@H](O)[C@@](C)(C(=O)O[C@@H]6O[C@H](CO)[C@@H](O)[C@H](O)[C@H]6O)C5CC[C@]43C)[C@@H]2C1` (some centres not stated), the outcome is “inactive [at 9.27 µM]”.

`C=C(C)C1CCC2(C(=O)O[C@@H]3O[C@H](CO[C@@H]4O[C@H](CO)[C@@H](O)[C@H](O)[C@H]4O)[C@@H](O)[C@H](O[C@@H]4O[C@@H](C)[C@H](O)[C@@H](O)[C@H]4O)[C@H]3O)CCC3(C(=O)O)C(CCC4C5(C)CCC(O)C(C)(C)C5CCC43C)C12` (some centres not stated): the outcome was “inactive [at 9.27 µM]”.

As to `OC/C=C/C=C/[C@H]1Cc2cc(O)cc(O)c2O1`, the molecule was classed as inactive.

As for `COc1ccc(CNCc2cccc3ccccc23)cc1`, the result was inactive.

With `C=C(C(=O)O)C1CC(O)C2(C)CCCC(C)(O)C2C1` (configuration not stated), the call was inactive.

Regarding `COCCN(C)Cc1ccc2nc3sc(C(=O)N(C)C4CCCCC4)cn3c2c1`, the molecule was called inactive.

With `COc1cc(Br)c(S(=O)(=O)Nc2ccc(Cl)c(O[C@@H]3CCN(C)C3)c2)cc1OC`, the outcome was inactive.

Consider `Cc1ccc(NC(=O)C(=O)NC2CC(C)(C)NC(C)(C)C2)cc1`, for which the result was inactive.

`Cn1c2ccc(NC(=O)c3ccccc3)cc2c(=O)n2nc(C(=O)O)cc12`: the “outcome” value is “inactive [at 17.4 µM]”.

In the case of `CCCCc1ccc(NS(=O)(=O)c2ccc(F)cc2)cc1`, the result was inactive.

Take `CC(C)[C@](O)(c1ccc2cc(OC(F)F)c(OC(F)F)cc2c1)c1cn[nH]n1`: the outcome was inactive.

As for `C=CC1(C)CC(OC(=O)C(=C)C(O)COC(C)=O)C(C(=C)C(=O)OC)C(O)C1C(=C)CO` (configuration not stated), the “outcome” value is “inactive [at 17.4 µM]”.

Turning to `CCC(C)/C=C(C)/C=C/C1=CC2=CC(=O)C(C)(O)C(OC(C)=O)C2CO1` (configuration not stated), the call was inactive.

`CC(=O)N[C@@H](CCCCN)C(=O)N(C)[C@@H](CC(C)C)C(=O)N[C@H](C(=O)N(C)[C@@H](Cc1ccccc1)C(=O)N[C@H](Cc1ccccc1)C(N)=O)C(C)C`: the outcome was “inactive [at 4.96 µM]”.
